Laboratory results: PubChem BioAssay (Tox21)
Results filed as inconclusive are left out. Where a call stands in place of a potency, no number is given. A number with no mark means an inactive call. Active and inactive are the calls of the source. Unless noted, the call rests on the fitted dose curve; in most records, active means well fitted curve in the direction sought with a large enough effect in the repeat runs; inconclusive means weak or mixed curves; inactive means no such curve, though single readings can be large; an effect the other way counts as inactive or inconclusive.

What was measured:
[1] = biological target: Retinoic acid receptor RXR-alpha (Homo sapiens) (UniProt P19793); experiment: qHTS assay to identify small molecule agonists of the RXR signaling pathway (AID 1159527; calls by dose curve; further: nearly all actives have a fitted effect of over 35% in size; further: potency means the concentration at half of the fitted maximal effect)
Sequence of Retinoic acid receptor RXR-alpha (Homo sapiens) (P19793 whole entry, looked up): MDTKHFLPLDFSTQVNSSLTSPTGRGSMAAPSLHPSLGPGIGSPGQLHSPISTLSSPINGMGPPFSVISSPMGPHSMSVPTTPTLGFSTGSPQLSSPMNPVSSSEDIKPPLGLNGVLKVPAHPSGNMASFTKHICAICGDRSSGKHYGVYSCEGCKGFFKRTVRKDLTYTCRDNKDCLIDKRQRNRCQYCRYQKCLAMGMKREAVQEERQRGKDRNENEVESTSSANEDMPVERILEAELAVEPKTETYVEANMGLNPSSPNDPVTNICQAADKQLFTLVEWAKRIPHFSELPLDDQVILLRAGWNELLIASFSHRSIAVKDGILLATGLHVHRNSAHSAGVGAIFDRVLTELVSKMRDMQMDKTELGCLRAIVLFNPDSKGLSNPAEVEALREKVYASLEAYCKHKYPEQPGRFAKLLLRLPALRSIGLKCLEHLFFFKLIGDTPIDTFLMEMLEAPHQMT
In short: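 Agonist-mode beta-lactamase reporter assay: HEK 293T RXR-alpha-UAS-bla cells treated 16 hr at 37 C with compounds, 9-cis retinoic acid as positive control. LiveBLAzer FRET substrate, 405 nm excitation, 460/530 nm emission.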

[2] = qHTS assay to identify small molecule agonists of the RXR signaling pathway - cell viability counter screen (AID 1159529); further: series mostly up to about 77 µM; nearly all actives have a fitted effect of over 50% in size
In short: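 CellTiter-Glo luminescence gave viability in the wells also read for beta-lactamase. Cells (RXR-alpha-UAS-bla HEK 293T, 2% charcoal-stripped FBS medium) had 5 hr plating, then 16 hr compound exposure at 37 C; tetraoctyl ammonium bromide served as positive control.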

[3] = qHTS assay to identify small molecule antagonists of the retinoid acid receptor (RAR) signaling pathway - cell viability counter screen (AID 1159551); further: nearly all actives have a fitted effect of over 35% in size
In short: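 In this counter screen, the RARE-luciferase line C3RL4 was exposed for 6 h at 37 C and 5% CO2 to compounds with retinol at 1 uM final. Cellular ATP, read by luminescence, served as the viability measure.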

[4] = qHTS assay to identify small molecule antagonists of the retinoic acid receptor (RAR) signaling pathway (AID 1159552; further: nearly all actives have a fitted effect of over 50% in size)
In short: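 Luminescent RARE reporter read-out in C3RL4 cells: 6 hr co-treatment at 37 C of test compounds with retinol at 1 uM final. Cells plated overnight beforehand; luciferase reagent incubated 30 min at room temperature before reading.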

[5] = qHTS assay to identify small molecule agonists of the retinoic acid receptor (RAR) signaling pathway (AID 1159553); further: potency means the concentration at half of the fitted maximal effect
In short: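 In this cell-based screen, 1,000 C3RL4 cells per well were cultured overnight, dosed with test chemicals in DMSO for 6 hr, and assessed for RARE luciferase luminescence.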

CCOc1ccc(OCC)c(Cl)c1
Potency [1]: inactive
Potency [2]: inactive
outcome [3]: inactive
Potency [4]: inactive
Potency [5]: inactive

C[C@@H](N)C(=O)O
Potency [1]: inactive
Potency [2]: inactive
outcome [3]: inactive
Potency [4]: inactive

CCOC(=O)NCCC[Si](OCC)(OCC)OCC
Potency [1]: inactive
Potency [2]: inactive
outcome [3]: inactive
Potency [4]: inactive
Potency [5]: inactive

CCN(CC)CCNC(=O)COc1ccc(Cl)cc1
Potency [1]: inactive
Potency [2]: inactive
outcome [3]: inactive
Potency [4]: inactive
Potency [5]: inactive

CC(=O)O[C@H]1CC[C@@]2(C)C(=CC[C@@H]3[C@@H]2CC[C@]2(C)C(C(C)=O)=CC[C@@H]32)C1
Potency [1]: inactive
Potency [2]: inactive
outcome [3]: inactive
Potency [4]: inactive
Potency [5]: inactive

CCOC(=O)C(Br)c1ccccc1 (centres undefined)
Potency [1]: inactive
Potency [2]: inactive
outcome [3]: inactive
Potency [4]: inactive
Potency [5]: inactive

COC(=O)C(C)O (centres undefined)
Potency [1]: 12.6 µM (active)
Potency [2]: inactive
outcome [3]: inactive
Potency [4]: inactive
Potency [5]: inactive

NNS(=O)(=O)c1ccc(Oc2ccc(S(=O)(=O)NN)cc2)cc1
Potency [1]: inactive
Potency [2]: inactive
outcome [3]: inactive
Potency [4]: inactive
Potency [5]: inactive

COC(=O)/C=C(/C)N
Potency [1]: inactive
Potency [2]: inactive
outcome [3]: inactive
Potency [4]: inactive
Potency [5]: inactive

Cc1cc(S(=O)(=O)O)c(N)cc1Cl
Potency [1]: inactive
Potency [2]: inactive
outcome [3]: inactive
Potency [4]: inactive
Potency [5]: inactive

COc1ccccc1OCC(O)COC(N)=O (centres undefined)
Potency [1]: inactive
Potency [2]: inactive
outcome [3]: inactive
Potency [4]: inactive
Potency [5]: inactive

CC(C)(C)C1CCCCC1=O (centres undefined)
Potency [1]: inactive
Potency [2]: inactive
outcome [3]: inactive
Potency [4]: inactive
Potency [5]: inactive

CCCCCCCCCC/C=C/C#N
Potency [1]: inactive
Potency [2]: inactive
outcome [3]: inactive
Potency [4]: inactive
Potency [5]: inactive

C[C@@H]1CN(c2c(F)c(F)c3c(=O)c(C(=O)O)cn(C4CC4)c3c2F)C[C@H](C)N1
activation [1]: 6.08% [at 15.8 µM]
activity change, negative = cytotoxicity [2]: 10.3% [at 15.8 µM]
activity change, negative = cytotoxicity [3]: 3.44% [at 19 µM]
activity, negative = inhibition [4]: 16.3% [at 19 µM]
Potency [5]: inactive

OCc1ccccc1O
Potency [1]: inactive
Potency [2]: inactive
outcome [3]: inactive
Potency [4]: inactive
Potency [5]: inactive

CCCS(=O)c1ccc2nc(NC(=O)OC)[nH]c2c1 (centres undefined)
Potency [1]: inactive
Potency [2]: inactive
outcome [3]: inactive
Potency [4]: inactive
Potency [5]: inactive

Cc1ccc([N+](=O)[O-])cc1Cl
Potency [1]: inactive
Potency [2]: inactive
outcome [3]: inactive
Potency [4]: inactive
Potency [5]: inactive

COc1cc(Cl)ccc1Cl
Potency [1]: inactive
Potency [2]: inactive
outcome [3]: inactive
Potency [4]: inactive
Potency [5]: inactive

C/C(=N\O)[C@@H](C)NCC(C)(C)CN[C@H](C)/C(C)=N/O
Potency [1]: inactive
Potency [2]: inactive
outcome [3]: inactive
Potency [4]: inactive
Potency [5]: inactive

CN1[C@@H]2CC[C@H]1CC(OC(=O)c1c[nH]c3ccccc13)C2 (some centres undefined)
Potency [1]: inactive
Potency [2]: inactive
outcome [3]: inactive
Potency [4]: inactive
Potency [5]: inactive

CCOc1ccc2nc(N)sc2c1
Potency [1]: inactive
Potency [2]: inactive
outcome [3]: inactive
Potency [4]: inactive
Potency [5]: 3.83 µM (active)

CCCNC(C)C(=O)Nc1c(C)csc1C(=O)OC (centres undefined)
Potency [1]: inactive
Potency [2]: inactive
outcome [3]: inactive
Potency [4]: inactive
Potency [5]: inactive

CC(=O)OC1C2(C)CCC(C2)C1(C)C (centres undefined)
Potency [1]: inactive
Potency [2]: inactive
outcome [3]: inactive
Potency [4]: inactive
Potency [5]: inactive

CC1=CC(=O)CC(C)(C)C1=O
Potency [1]: inactive
Potency [2]: inactive
outcome [3]: inactive
Potency [4]: inactive
Potency [5]: inactive

CC(C)(CO)[C@@H](O)C(=O)NCCC(=O)O
Potency [1]: inactive
Potency [2]: inactive
outcome [3]: inactive
Potency [4]: inactive
Potency [5]: inactive

C1CSCCS1
Potency [1]: inactive
Potency [2]: inactive
outcome [3]: inactive
Potency [4]: inactive
Potency [5]: inactive

CC(C)CC(=O)OCc1ccccc1
Potency [1]: inactive
Potency [2]: inactive
outcome [3]: inactive
Potency [4]: inactive
Potency [5]: inactive

CN(C)Cc1ccccc1
Potency [1]: inactive
Potency [2]: inactive
outcome [3]: inactive
Potency [4]: inactive
Potency [5]: inactive

CCCCCOc1ccc(C2SC(=O)NC2=O)cc1OCC (centres undefined)
Potency [1]: 5.35 µM (active)
Potency [2]: inactive
outcome [3]: inactive
Potency [4]: inactive
Potency [5]: 21.1 µM (active)

N#CSCC(=O)O
Potency [1]: inactive
Potency [2]: inactive
outcome [3]: inactive
Potency [4]: inactive
Potency [5]: inactive

COc1ccc(Nc2ccc(OC)cc2)cc1
Potency [1]: inactive
Potency [2]: inactive
outcome [3]: inactive
Potency [4]: inactive
Potency [5]: 4.94 µM (active)

O=C(CCCl)NCc1ccccc1
Potency [1]: inactive
Potency [2]: inactive
outcome [3]: inactive
Potency [4]: inactive
Potency [5]: inactive

O=S(=O)(O)C(F)(F)F
Potency [1]: inactive
Potency [2]: inactive
outcome [3]: inactive
Potency [4]: inactive
Potency [5]: inactive

FC(F)(F)C(Cl)(Cl)Cl
Potency [1]: inactive
Potency [2]: inactive
outcome [3]: inactive
Potency [4]: inactive
Potency [5]: inactive

CCCNC(C)(C)COC(=O)c1ccccc1
Potency [1]: inactive
Potency [2]: inactive
outcome [3]: inactive
Potency [4]: inactive
Potency [5]: inactive

O=c1oc2c(O)c(O)cc3c(=O)oc4c(O)c(O)cc1c4c23
activation [1]: 11.4% [at 15.8 µM]
activity change, negative = cytotoxicity [2]: 8.17% [at 15.8 µM]
activity change, negative = cytotoxicity [3]: -0.41% [at 19 µM]
activity, negative = inhibition [4]: 3.23% [at 19 µM]
Potency [5]: inactive

Cc1ccc(C)c(N)c1
Potency [1]: inactive
Potency [2]: inactive
outcome [3]: inactive
Potency [4]: inactive
Potency [5]: inactive

CCCOCCC
Potency [1]: inactive
Potency [2]: inactive
outcome [3]: inactive
Potency [4]: inactive
Potency [5]: inactive
